TLR4 MyD88 comp: blocks binding of human TLR4 to MyD88; actives 0.18% (n = 200,000); O00206+Q99836; inhibition, % at 8.4 µM; HeLa CL3-4 TLR4/MyD88 BLA complementation, FRET ratio; in the data active = inhibition above about 25%;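 note: 0% = vehicle and 100% = reference inhibitor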
Neddylation inh: blocks human cullin neddylation | P61081+Q13564 | TR-FRET cullin neddylation, biochemical | inhibition, % at 25 µM | actives 0.58% (n = 360,000) | AID 651699; in the data active = inhibition above about 36%
TLR9-MyD88 inh: TLR9-MyD88 interaction inhibition. CHO BLA complementation TLR9-MyD88, CCF4 FRET ratio. actives 0.21% (n = 340,000). inhibition, % at 4.98 µM. Q9NR96+Q99836;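 active = inhibition above the mean over all tested compounds plus 3 SD, cut at about 21% in these data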;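 note: 0% = DMSO only wells and 100% = clavulanate BLA inhibitor control wells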
GC-B act: GC-B (human) receptor activation. actives 0.11% (n = 370,000). P20594. activation, % at 10 µM. HEK293-GC-B cells, CNP EC30, cGMP TR-FRET; 0% at EC30 CNP, 100% saturating CNP;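 active = activation at 10 µM reaching about 35% in either raw or pattern-adjusted values, limit read from the data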
NPR1 activator: GC-A (human) enzyme activation; AID 1671463; actives 0.14% (n = 370,000); activation, % at 10 µM; HEK293 GC-A cells, cGMP TR-FRET, EC30 ANP; 0% at EC30 ANP, 100% saturating ANP; in the data active = activation above about 40%
NOD2-RIPK2 inh: inhibitors of human NOD2-RIPK2 interaction; O43353; CHO BLA complementation NOD2-RIPK2, CCF4 ratio; inhibition, % at 4.98 µM; actives 0.38% (n = 360,000); AID 624267; in the data active = inhibition above about 21%;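 note: 0% = vehicle only and 100% = reference blocker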
Target sequence (O43353 whole entry, looked up): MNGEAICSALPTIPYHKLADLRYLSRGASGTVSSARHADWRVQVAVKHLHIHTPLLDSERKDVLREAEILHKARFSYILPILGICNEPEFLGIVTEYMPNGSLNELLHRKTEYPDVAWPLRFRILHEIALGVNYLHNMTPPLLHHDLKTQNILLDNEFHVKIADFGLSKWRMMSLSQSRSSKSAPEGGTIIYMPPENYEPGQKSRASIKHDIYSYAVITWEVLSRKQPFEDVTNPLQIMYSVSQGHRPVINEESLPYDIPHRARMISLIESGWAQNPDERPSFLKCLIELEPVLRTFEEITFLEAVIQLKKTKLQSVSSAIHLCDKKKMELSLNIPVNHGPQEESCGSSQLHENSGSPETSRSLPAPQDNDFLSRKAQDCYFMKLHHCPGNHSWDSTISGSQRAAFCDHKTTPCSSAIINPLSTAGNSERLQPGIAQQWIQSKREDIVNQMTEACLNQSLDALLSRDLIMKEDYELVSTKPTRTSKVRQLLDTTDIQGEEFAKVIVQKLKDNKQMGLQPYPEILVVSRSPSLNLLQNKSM
NOD2-RIPK2 conf: confirmation of human NOD2-RIPK2 interaction inhibitors; shares compounds with NOD2-RIPK2 inh; CHO cells, NOD2-RIPK2 BLA complementation, CCF4 FRET; inhibition, % at 4.98 µM; actives 70% (n = 1,200); AID 624370;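 active = mean inhibition across replicates above a set limit taken from the earlier primary screen, cut at about 21% in these data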;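 note: 0% = DMSO-only wells and the high end = clavulanate BLA-blocked wells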
NOD2 BLA counter: counter-screen for NOD2-RIPK2 interaction inhibitors: BLA reporter; inhibition, % at 4.98 µM; CHO BLA reporter, CCF4 FRET ratio, counterscreen; actives 57% (n = 1,200); shares compounds with NOD2-RIPK2 inh;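 active = mean inhibition above the low-control mean inhibition plus three low-control SD, cut at about 11% in these data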;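 note: 0% = DMSO only wells and 100% = clavulanate high control wells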
* marks the source's active call; other numbers are inactive results; · = no result shown; ! = not confirmed by another sample. Sampled rows, rich in hits. Any-hit rate of the full collection: about 1.2%.

SMILES | TLR4 MyD88 comp | Neddylation inh | TLR9-MyD88 inh | GC-B act | NPR1 activator | NOD2-RIPK2 inh | NOD2-RIPK2 conf | NOD2 BLA counter
S=c1[nH]nc(-c2ccncc2)n1/N=C/C=C/c1ccco1 | -14 | 4 | 2 | 1 | 0 | 1 | · | ·
CCCCCCCCCc1nc2sc3c(c2c(=O)n1NC(=O)c1ccc([N+](=O)[O-])cc1)CC(C)(C)OC3 | -19 | 3 | -4 | 7 | 1 | 32* | -1 | 1
O=C(CSc1ccc([N+](=O)[O-])cc1)Nc1cccc(S(=O)(=O)N2CCOCC2)c1 | · | -26 | 11 | -2 | 3 | 41* | 0 | -1
C#CCOCCOCCOCCNc1nc(N2CCN(C(=O)CCCCCCCCCCNC(=O)[C@H](CCCCN)n3cc(CCO)nn3)CC2)nc(N2CCN(C(=O)CCCCCCCCCCNC(=O)[C@@H]([C@H](C)O)n3cc(C)nn3)CC2)n1 | · | -5 | -13 | · | · | 11 | · | ·
Cc1cc(-c2ccco2)c(C#N)c2nc3ccccc3n12 | 12 | · | 5 | 0 | 27 | 22* | 18 | 15*
COc1cccc(OC)c1C(=O)NC(=S)Nc1ccc2oc(-c3ccncc3)nc2c1 | -2 | -20 | -21 | -1 | -1 | 64* | -10 | -2
COc1ccc(COc2cc(-c3cccc(OC)c3)nc3ccc(NC(=O)c4ccc(OC)cc4)cc23)cc1 | -13 | 26 | 8 | 33 | 31 | 6 | · | ·
Nc1c(C(=O)Nc2ccc3c(c2)OCCO3)nnn1Cc1cccc(Cl)c1 | · | 30 | -2 | -3 | 1 | -4 | · | ·
O=C1Nc2ccccc2C1(O)Cc1ccccn1 (configuration not stated) | · | -8 | 4 | 1 | 1 | 24* | 0 | -3
CN1C2=N[C@@H](c3ccccc3)CC(=O)N2/C(=C\c2ccccc2)[C@H]1c1ccccc1 | · | · | · | -35 | -31 | · | · | ·
O=C(OC12CCCN(C1)/C(=C/c1cccc(Cl)c1)C2)c1ccno1 (configuration not stated) | · | · | · | -2 | 4 | · | · | ·
Cc1cc(C(=O)CN2C(=O)c3cccc(N)c3C2=O)c(C)n1Cc1cccs1 | 22 | · | 20 | 3 | 10 | 24* | 29* | 42*
COCCn1c(SCC(=O)Nc2ccc(F)cc2F)nc2c([nH]c3ccccc32)c1=O | · | 11 | 2 | -1 | 5 | 1 | · | ·
Cc1ccc(S(=O)(=O)SCCCSS(=O)(=O)c2ccc(C)cc2)cc1 | · | -1 | 2 | 18 | 10 | 36* | 43* | 2
O=C(C1CCN(Cc2cn[nH]c2-c2ccc(F)cc2F)CC1)N1CCOCC1 | -4 | 4 | -6 | -1 | 2 | 1 | · | ·
O=C(c1ccc(C#Cc2ccccc2)o1)N1CCN(c2ccccn2)CC1 | 3 | -10 | -4 | 0 | 3 | -3 | · | ·
O=C(Nc1ccc(F)cc1)c1nn(-c2ccccc2)c(=O)cc1Cl | 6 | -25 | 7 | -4 | -12 | 36* | 40* | 5
CN(C)c1ccc(/C=C/c2cccc[n+]2[O-])cc1 | · | 11 | · | -5 | -4 | 26* | -24 | 8
COc1ccc(OC)c2sc(N(CCCN(C)C)C(=O)CCS(=O)(=O)c3ccccc3)nc12 | · | 8 | 16 | -13 | -11 | 41* | 54* | 5
CCOC(=O)c1c(CN2CCNCC2)nc2ccc(Cl)cc2c1-c1ccccc1 | · | -3 | -7 | -14 | -40 | 21* | 19 | -3
O=C(NC1CCCCC1)C(C1CC1)n1c(=O)c(-c2cc3ccccc3[nH]2)nc2ccccc21 (configuration not stated) | · | · | · | -9 | 2 | 44* | 38* | 64*
Cc1cccc(C)c1-n1nnnc1C(c1cc2ccccc2o1)N1CCN(C/C=C/c2ccccc2)CC1 (configuration not stated) | · | 3 | · | 1 | -4 | -2 | · | ·
CCN(CC)c1ccc(C=C(c2nnnn2-c2ccccc2)c2nnnn2-c2ccccc2)cc1 | 2 | 7 | 3 | 5 | -2 | 27* | 30* | 30*
CC(=O)Nc1ccc(OCC(C)CN2CCC(C(O)(c3ccccc3)c3ccccc3)CC2)cc1 (configuration not stated) | · | · | · | -8 | -14 | · | · | ·
COc1ccc2ccccc2c1-c1sc(Nc2ccccc2)n[n+]1-c1ccc(F)cc1 | · | -32 | 8 | -19 | -8 | 32* | 20 | 3
SMILES | TLR4 MyD88 comp | Neddylation inh | TLR9-MyD88 inh | GC-B act | NPR1 activator | NOD2-RIPK2 inh | NOD2-RIPK2 conf | NOD2 BLA counter
COc1cc(N2C(=O)C=CC2=O)c(OC)cc1Cl | · | 0 | 17 | -18 | -30 | 51* | 80* | 23*
Cc1ccc(C2CC(c3ccccc3)=NN2C(=S)Nc2ccccc2)o1 (configuration not stated) | 8 | 15 | 1 | -11 | -8 | 48* | 2 | -4
CCC(=O)NC1=C(NC(C)c2ccccc2)C(=O)c2ccccc2C1=O (configuration not stated) | 2 | -43 | -3 | -9 | -7 | -7 | · | ·
Cc1cc2[nH]c3c(c[n+](C)c4ccccc34)c2cc1C | 17 | · | 7 | -4 | 10 | 8 | · | ·
CCOC(=O)c1cc2c(nc1N)CCCC2 | · | · | 8 | -3 | 7 | 15 | · | ·
O=C(Nc1ccc(S(=O)(=O)N2CCCCCC2)cc1)c1[nH]ncc1[N+](=O)[O-] | · | -34 | 26* | 0 | 0 | 29* | 14 | 10
O=c1oc2ccccc2cc1-c1nc(-c2cccs2)cs1 | 17 | 34 | 20 | -5 | 9 | 32* | 43* | 51*
c1ccc(-c2c[nH]c3cccc(-c4cc5ccccc5o4)c23)cc1 | · | · | · | 2 | -6 | · | · | ·
CC(C)(C)NC(=O)C(CCc1ccccc1)n1c(=O)c(-c2cc3ccccc3[nH]2)nc2ccccc21 (configuration not stated) | · | · | · | 0 | 5 | 44* | 40* | 66*
CC1C(=O)N(Cc2cn(CCC3OCCCO3)nn2)CCS(=O)(=O)N1Cc1ccc(-c2ccc(Cl)c(Cl)c2)cc1 (configuration not stated) | · | -34 | -2 | -2 | 16 | 1 | · | ·
COC(=O)c1cc2c(cc1NC(=O)CSCCc1ccccn1)OCO2 | -6 | 9 | -3 | 3 | 2 | 25* | 4 | -1
CC(C)(C)OC(=O)n1ccc2ccc(-c3ccc4cc[nH]c4c3)cc21 | · | · | · | -6 | -3 | · | · | ·
O=C(NCc1ccccc1)C(C1CC1)n1c(=O)c(-c2cc3ccccc3[nH]2)nc2ccccc21 (configuration not stated) | · | · | · | -8 | 0 | 45* | 42* | 64*
COc1ccc(/C=C(/C(=O)c2cccs2)N2C=CC=CC2=C(C#N)C#N)cc1 | -5 | 15 | 15 | -25 | -40 | 0 | · | ·

Screening results deposited in PubChem BioAssay by several laboratories.
